According to PubChem BioAssay (EPA / NIEHS):
Results filed as inconclusive are left out. Active and inactive are the calls of the source. How the source made its calls, unless noted: active means hit-call score of the fitted dose curve at least 0.9, where 1 is the maximum; inconclusive means response in the unintended direction; inactive means score below 0.9.

Assays:
[1] = TOX21_p53_BLA_p2_viability: Viability Assessment in the Tox21 HCT-116 p53 Agonism Beta-lactamase Assay, Phase 2 (AID 2283591);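 further: compound exposure lasted 16 h at 37 °C; actives lower the ATP signal meaning cytotoxicity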
How it was run: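 HCT-116 p53-bla cells (4000/well) rested 5 h at 37C, then received compounds in DMSO (217-fold dilution) for 16 h at 37C, 5% CO2. After the CCF4 read, CellTiter-Glo was added; ATP luminescence was read after 30 min at room temperature.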

[2] = TOX21_p53_BLA_p3_viability: Viability Assessment in the Tox21 HCT-116 p53 Agonism Beta-lactamase Assay, Phase 3 (AID 2283593);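 further: cells exposed to compound for 16 h before reading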
How it was run: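 HCT-116 cells (4000/well) rested 5 h at 37C, then got DMSO compounds by pin tool (217-fold dilution) for 16 h at 37C, 5% CO2. After the bla read, CellTiter-Glo was added and luminescence read at 30 min, room temperature.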

[3] = biological target: Cellular tumor antigen p53 (Homo sapiens) (UniProt P04637); experiment: TOX21_p53_BLA_p5_ratio: Tox21 HCT-116 p53 Agonism Beta-lactamase Assay, Ratio, Phase 5 (AID 2283599)
How it was run: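 HCT-116 cells carrying a p53-inducible beta-lactamase reporter were seeded at 4000 cells/well and dosed after 5 h with compound in DMSO (217-fold dilution). After 16 h at 37C, CCF4-AM substrate was added for 2 h, and the 460/530 nm emission ratio was scored as gain-of-signal versus DMSO.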

[4] = biological target: Cellular tumor antigen p53 (Homo sapiens) (UniProt P04637); experiment: TOX21_p53_BLA_p4_ratio: Tox21 HCT-116 p53 Agonism Beta-lactamase Assay, Ratio, Phase 4 (AID 2283601)
How it was run: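 HCT116 cells carrying an inducible beta-lactamase reporter were plated at 4000 cells/well, rested 5 h, then exposed to compounds in DMSO (217-fold dilution) for 16 h at 37C. CCF4-AM substrate was loaded 2 h at room temperature; 460/530 nm emission ratio scored gain-of-signal versus DMSO.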

[5] = TOX21_p53_BLA_p4_viability: Viability Assessment in the Tox21 HCT-116 p53 Agonism Beta-lactamase Assay, Phase 4 (AID 2283597);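 further: hits lower the luminescence signal meaning cytotoxicity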
How it was run: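 Luminescent ATP readout (CellTiter-Glo, 30 min, room temperature) in the same wells as the p53 bla ratio. HCT116 cells were treated for 16 h at 37C with DMSO-dissolved compounds.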

[6] = TOX21_p53_BLA_p5_viability: Viability Assessment in the Tox21 HCT-116 p53 Agonism Beta-lactamase Assay, Phase 5 (AID 2283600)
How it was run: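 Seeded cells (4000/well) settle 5 h before compound addition. Plates then incubate 16 h at 37C, receive FRET substrate for 2 h, and finally CellTiter-Glo, with luminescence measured after a 30 min room-temperature incubation.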

[7] = system: Brachyury (BRA) Protein Expression, Deisenroth Lab, TBXT (gene 6862); experiment: CCTE_Deisenroth_DEVTOX-GLR_legacy_Bra: (Legacy) CCTE's DevTox GLR-Endo Assay Evaluation of Brachyury (BRA) Protein Expression, Deisenroth Lab (AID 2284329; active means hit-call score of the fitted dose curve at least 0.9, where 1 is the maximum; inactive means score below 0.9)
How it was run: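 RUES2-GLR human pluripotent cells differentiated 48 h with two 24-h-interval chemical exposures (1 nM - 200 uM, 10 points); fixed, nuclear-stained, imaged. Bra+ cell percentage (intensity 5x BMAD above pluripotent control median) fitted relative to 0.2% DMSO.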

[8] = system: SRY-box transcription factor 17 (SOX17) Protein Expression, Deisenroth Lab, SOX17 (gene 64321); experiment: CCTE_Deisenroth_DEVTOX-GLR_legacy_Sox17: (Legacy) CCTE's DevTox GLR-Endo Assay Evaluation of SRY-box transcription factor 17 (SOX17) Protein Expression, Deisenroth Lab (AID 2284341; active means hit-call score of the fitted dose curve at least 0.9, where 1 is the maximum; inactive means score below 0.9); conditions: actives raise or lower the signal
How it was run: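 Using the RUES2-GLR line, compounds are tested as 10-point series during 48-h defined-media differentiation. Sox17 reporter fluorescence per cell determines positivity; endpoint is percentage positive, analysed bidirectionally versus DMSO baseline.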

[9] = system: SRY-box transcription factor 2 (SOX2) Protein Expression, Deisenroth Lab, SOX2 (gene 6657); experiment: CCTE_Deisenroth_DEVTOX-GLR_legacy_Sox2: (Legacy) CCTE's DevTox GLR-Endo Assay Evaluation of SRY-box transcription factor 2 (SOX2) Protein Expression, Deisenroth Lab (AID 2284346; active means hit-call score of the fitted dose curve at least 0.9, where 1 is the maximum; inactive means score below 0.9)
How it was run: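 RUES2-GLR human pluripotent cells seeded 24 h, then differentiated 48 h in defined media with two chemical doses 24 h apart (10-point, 1 nM–200 uM). Fixed, nuclear-stained, imaged; % Sox2+ cells (>5x BMAD over endoderm control median), DMSO-subtracted, fitted upward.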

[10] = system: SRY-box transcription factor 2 (SOX2) Protein Expression, Deisenroth Lab, SOX2 (gene 6657); experiment: CCTE_Deisenroth_DEVTOX-GLR_Endo_SOX2: CCTE's DevTox GLR-Endo Assay Evaluation of SRY-box transcription factor 2 (SOX2) Protein Expression, Deisenroth Lab (AID 2284412)
How it was run: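 RUES2-GLR human pluripotent cells were seeded 24 h, then differentiated 48 h with two chemical exposures 24 h apart. Cells were fixed, nuclei stained and imaged by high-content microscopy. Endpoint is %SOX2+ cells over cell count, minus 0.2% DMSO control; 10-point series 1 nM–200 uM.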

[11] = system: Brachyury (BRA) Protein Expression, TBXT (gene 6862); experiment: CCTE_Deisenroth_DEVTOX-GLR_Endo_BRA: CCTE's DevTox GLR-Endo Assay Evaluation of Brachyury (BRA) Protein Expression, Deisenroth Lab (AID 2284417; active means hit-call score of the fitted dose curve at least 0.9, where 1 is the maximum; inactive means score below 0.9)
How it was run: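 Percent BRA+ (mesoderm) RUES2-GLR cells after 48 h differentiation with two exposures, 1 nM - 200 uM; 0.2% DMSO control subtracted.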

[12] = CCTE_Deisenroth_DEVTOX-GLR_Endo_CellCount: Viability Assessment in CCTE's DevTox GLR-Endo Assay, Deisenroth Lab (AID 2284420; active means hit-call score of the fitted dose curve at least 0.9, where 1 is the maximum; inactive means score below 0.9)
How it was run: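 Measured 48 h after dosing: fluorescent nuclei counted by imaging in human RUES2-GLR cells under defined differentiation media, tested at 1 nM - 200 uM. Values are percent cell-count change relative to 0.2% DMSO.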

[13] = system: SRY-box transcription factor 2 (SOX2) Protein Expression, Deisenroth Lab, SOX2 (gene 6657); experiment: CCTE_Deisenroth_DEVTOX-GLR_Pluri_SOX2: CCTE's DevTox GLR-Pluri Assay Evaluation of SRY-box transcription factor 2 (SOX2) Protein Expression, Deisenroth Lab (AID 2284428; active means hit-call score of the fitted dose curve at least 0.9, where 1 is the maximum; inactive means score below 0.9)
How it was run: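 Percent SOX2+ RUES2-GLR cells, determined by fluorescence microscopy after 48 h and two 24-h-interval chemical exposures spanning 1 nM–200 uM, served as the endpoint. Values are expressed relative to 0.2% DMSO; total cell counts assessed viability.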

[14] = system: Brachyury (BRA) Protein Expression, Deisenroth Lab, TBXT (gene 6862); experiment: CCTE_Deisenroth_DEVTOX-GLR_Pluri_BRA: CCTE's DevTox GLR-Pluri Assay Evaluation of Brachyury (BRA) Protein Expression, Deisenroth Lab (AID 2284429)
How it was run: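 Human pluripotent RUES2-GLR cells, seeded 24 h, were differentiated 48 h in defined media with two chemical doses at 24-h intervals (10-point, 1 nM - 200 uM). Readout: percent BRA+ cells by fluorescent reporter imaging, minus 0.2% DMSO control.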

[15] = CCTE_Deisenroth_DEVTOX-GLR_Pluri_CellCount: Viability Assessment in CCTE's DevTox GLR-Pluri Assay Evaluation of Total Cell Counts, Deisenroth Lab (AID 2284430; active means hit-call score of the fitted dose curve at least 0.9, where 1 is the maximum; inactive means score below 0.9)
How it was run: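 RUES2-GLR human pluripotent cells, seeded 24 h, then differentiated 48 h with two chemical exposures 24 h apart; 10-point series 1 nM - 200 uM. Fixed, nuclear-stained, imaged (5 fields/well); nuclei count as % change vs 0.2% DMSO.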

PGR (gene 5241) [16] = biological target: PGR (gene 5241) (UniProt P06401); experiment: TOX21_PR_BLA_Followup_Antagonist_ratio: Tox21 HEK293 Progesterone Receptor (PR) Antagonism Beta-lactamase Follow-Up Assay, Ratio (AID 2283934)
How it was run: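 PR-UAS-bla HEK293T cells in medium with 2% charcoal-stripped FBS were treated with compounds plus 1 nM (final) promegestone (R5020) for 16 hr at 37C. LiveBLAzer B/G FRET substrate was then added for 2 h at room temperature; signal is cleaved/uncleaved substrate ratio versus DMSO.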

[17] = TOX21_PR_BLA_Followup_Agonist_viability: Viability Assessment in the Tox21 HEK293 Progesterone Receptor (PR) Agonism Beta-lactamase Follow-Up Assay (AID 2283935);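 further: signal loss means lower viability so actives are cytotoxic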
How it was run: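 PR-UAS-bla HEK293T cells in 2% charcoal-stripped FBS medium, compound added after 6 hr plating, 16 hr at 37C/5% CO2. After bla FRET read, CellTiter-Glo added; luminescence read after 30 min at room temperature; signal loss marks cytotoxicity.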

[18] = TOX21_PR_BLA_Followup_Antagonist_viability: Viability Assessment in the Tox21 HEK293 Progesterone Receptor (PR) Antagonism Beta-lactamase Follow-Up Assay (AID 2283936);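 further: hits lower the luminescence signal meaning cytotoxicity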
How it was run: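 PR-UAS-bla HEK293T cells (3,000/well, 2% charcoal-stripped FBS) given compound plus R5020 agonist, 16 h at 37C. CellTiter-Glo added after bla read, 30 min at room temperature; luminescence loss indicates cytotoxicity.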

PGR (gene 5241) [19] = biological target: PGR (gene 5241) (UniProt P06401); experiment: TOX21_PR_LUC_Followup_Antagonist: Tox21 HEK293 Progesterone Receptor (PR) Antagonism Luciferase Follow-Up Assay (AID 2283938);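 further: curve fitted upward as signal gain over DMSO baseline despite antagonist label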
How it was run: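 Luciferase reporter in HEK293-PR-A-luc cells: 16 h compound treatment at 37C, ONE-Glo luminescence detection, DMSO as negative control and baseline.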

[20] = TOX21_PR_LUC_Followup_Agonist_viability: Viability Assessment in the Tox21 HEK293 Progesterone Receptor (PR) Agonism Luciferase Follow-Up Assay (AID 2283941);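 further: loss of signal means cytotoxicity so actives lower viability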
How it was run: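 HEK293-PR-A-luc cells, pre-cultured 5 days in 10% charcoal-stripped FBS, were seeded at 3,000 cells/well, rested 5 h at 37C, then given compound in DMSO for 16 h at 37C. Cellular ATP was read by CellTiter-Glo luminescence; signal loss indicates cytotoxicity.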

Measured: AC50

Chain of PGR (gene 5241) (P06401 whole entry, looked up): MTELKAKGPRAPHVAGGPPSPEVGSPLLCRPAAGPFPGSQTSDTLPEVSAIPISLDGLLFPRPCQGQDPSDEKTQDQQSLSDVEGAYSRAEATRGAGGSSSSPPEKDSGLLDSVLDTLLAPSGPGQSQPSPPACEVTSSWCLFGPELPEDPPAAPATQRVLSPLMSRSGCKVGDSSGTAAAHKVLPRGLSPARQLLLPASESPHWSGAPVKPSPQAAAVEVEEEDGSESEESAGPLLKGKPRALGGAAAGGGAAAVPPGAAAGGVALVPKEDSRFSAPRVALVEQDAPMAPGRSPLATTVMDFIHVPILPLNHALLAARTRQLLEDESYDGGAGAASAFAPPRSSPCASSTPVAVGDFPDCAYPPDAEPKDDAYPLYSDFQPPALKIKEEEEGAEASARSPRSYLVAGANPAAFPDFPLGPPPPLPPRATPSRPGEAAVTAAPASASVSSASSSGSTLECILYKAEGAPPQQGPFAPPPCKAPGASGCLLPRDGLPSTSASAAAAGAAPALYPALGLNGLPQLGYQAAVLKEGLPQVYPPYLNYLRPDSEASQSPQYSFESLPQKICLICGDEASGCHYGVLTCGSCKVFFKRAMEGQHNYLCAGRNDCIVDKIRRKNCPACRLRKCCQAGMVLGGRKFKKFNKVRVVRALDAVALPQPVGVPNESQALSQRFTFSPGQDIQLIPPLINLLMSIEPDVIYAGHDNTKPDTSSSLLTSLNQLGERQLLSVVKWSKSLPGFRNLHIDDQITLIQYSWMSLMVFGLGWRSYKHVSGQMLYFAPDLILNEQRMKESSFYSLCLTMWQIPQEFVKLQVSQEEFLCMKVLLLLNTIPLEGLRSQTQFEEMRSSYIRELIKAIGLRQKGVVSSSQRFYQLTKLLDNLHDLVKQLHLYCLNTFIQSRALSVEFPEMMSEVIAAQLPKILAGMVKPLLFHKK
Chain of Cellular tumor antigen p53 (Homo sapiens) (P04637 whole entry, looked up): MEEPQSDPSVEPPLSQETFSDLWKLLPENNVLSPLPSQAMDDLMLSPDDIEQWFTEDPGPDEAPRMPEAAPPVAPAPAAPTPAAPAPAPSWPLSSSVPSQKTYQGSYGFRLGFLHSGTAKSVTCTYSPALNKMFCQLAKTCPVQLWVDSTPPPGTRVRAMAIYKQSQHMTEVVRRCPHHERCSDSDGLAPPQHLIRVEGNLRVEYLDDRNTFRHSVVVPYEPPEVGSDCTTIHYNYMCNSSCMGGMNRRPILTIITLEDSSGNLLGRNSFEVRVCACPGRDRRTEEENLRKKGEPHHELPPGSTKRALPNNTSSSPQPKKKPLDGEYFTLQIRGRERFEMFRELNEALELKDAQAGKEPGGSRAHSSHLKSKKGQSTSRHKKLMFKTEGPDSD

Nc1cc(Cl)c(NC2=NCCN2)c(Cl)c1
inactive: [1] | [2] | [3] | [4]

O=C(O)COc1nn(Cc2ccccc2)c2ccccc12
inactive: [1] | [2] | [5] | [6] | [4]

CC(C)OC(C)C
inactive: [1] | [2] | [3] | [6] | [4]

O=C(O)CN(CC(=O)O)CC1=CC2C(=CC1=O)Oc1cc(O)c(CN(CC(=O)O)CC(=O)O)cc1C21OC(=O)c2ccccc21 (configuration not stated)
inactive: [1] | [2] | [6]

COc1ccc(C(=O)CCC(=O)O)c2ccccc12
inactive: [1] | [2] | [6]

O=S(O)CNc1ccc(S(=O)(=O)c2ccc(NCS(=O)O)cc2)cc1
inactive: [1] | [2] | [6]

CCCCCN=C(N)N/N=C/c1c[nH]c2ccc(OC)cc12
inactive: [1] | [2] | [5] | [4] | [7] | [9]
active: [8] 5.47 µM | [10] 100 µM | [11] 143 µM | [12] 5.15 µM | [13] 7.76 µM | [14] 5.27 µM | [15] 7.83 µM

O=C(O)CCCC/C=C(\c1ccccc1)c1cccnc1
inactive: [1] | [2] | [5] | [4]

NCc1ccccc1Sc1ccccc1CO
inactive: [1] | [2] | [5] | [4]

O=S(=O)(Oc1ccc(Cl)cc1)c1ccccc1
active: PGR (gene 5241) [16] 59.9 µM
inactive: [1] | [2] | [3] | [6] | [17] | [18] | PGR (gene 5241) [19] | [20]

COc1cc(N)c(Cl)cc1C(=O)NC1CCN(Cc2ccccc2)CC1
inactive: [1] | [2] | [6]

CC1CCc2nccnc21 (configuration not stated)
inactive: [1] | [2] | [6]

C[N+]1(CCCCC[N+]2(C)CCCC2)CCCC1
inactive: [1] | [2] | [3] | [4]

COC(=O)C(c1ccccc1Cl)N1CCc2sccc2C1 (configuration not stated)
active: PGR (gene 5241) [16] 28.9 µM | PGR (gene 5241) [19] 23 µM
inactive: [1] | [2] | [3] | [6] | [17] | [18] | [20]

CCN(CC)C(=O)c1cccnc1
inactive: [1] | [2] | [5] | [6] | [4]
